Reference: PubChem BioAssay (NCATS)
Records with an inconclusive call do not appear. Calls of active or inactive are those of the source. Calls follow the shape of the dose curve; as a rule, active = well fitted inhibition curve with a large enough effect; inconclusive = small, poorly fitted or top-dose-only effect; inactive = flat fitted curve, though single readings scatter.

Columns and labels:
[1] = test system: CP269; test: qHTS profiling for inhibitors of Plasmodium falciparum proliferation (AID 504749); also: nearly all actives have a fitted effect of over 60% in size; conditions: P. falciparum in erythrocytes, SYBR Green DNA, 72 h; series mostly up to 28.7 µM
Summary of the method: (§1)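 Each compound contacts P. falciparum-infected red blood cells for 72 h at 37 C; lysis buffer (Tris, EDTA, saponin, Triton X, SYBR Green I) is added and fluorescence measured next morning; values normalized to controls.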

[2] = test system: CP286; test: as above; conditions: P. falciparum in erythrocytes, SYBR Green DNA, 72 h; series mostly up to 28.7 µM
Summary of the method: as §1

[3] = test system: CP291; test: as above; conditions: P. falciparum in erythrocytes, SYBR Green DNA, 72 h; series mostly up to 28.7 µM
Summary of the method: as §1

[4] = test system: CP297; test: as above; conditions: P. falciparum in erythrocytes, SYBR Green DNA, 72 h; series mostly up to 28.7 µM
Summary of the method: as §1

[5] = test system: CP305; test: as above; conditions: P. falciparum in erythrocytes, SYBR Green DNA, 72 h; series mostly up to 28.7 µM
Summary of the method: as §1

[6] = test system: CP315; test: as above; conditions: P. falciparum in erythrocytes, SYBR Green DNA, 72 h; series mostly up to 28.7 µM
Summary of the method: as §1

[7] = test system: CP325; test: as above; conditions: P. falciparum in erythrocytes, SYBR Green DNA, 72 h; series mostly up to 28.7 µM
Summary of the method: as §1

[8] = test system: CP329; test: as above; conditions: P. falciparum in erythrocytes, SYBR Green DNA, 72 h; series mostly up to 28.7 µM
Summary of the method: as §1

[9] = test system: CP335; test: as above; conditions: P. falciparum in erythrocytes, SYBR Green DNA, 72 h; series mostly up to 28.7 µM
Summary of the method: as §1

[10] = test system: DFO2036; test: as above; conditions: P. falciparum in erythrocytes, SYBR Green DNA, 72 h; series mostly up to 28.7 µM
Summary of the method: as §1

[11] = test system: DIV14; test: as above; conditions: P. falciparum in erythrocytes, SYBR Green DNA, 72 h; series mostly up to 28.7 µM
Summary of the method: as §1

[12] = test system: DIV17; test: as above; conditions: P. falciparum in erythrocytes, SYBR Green DNA, 72 h; series mostly up to 28.7 µM
Summary of the method: as §1

[13] = test system: DIV30; test: as above; conditions: P. falciparum in erythrocytes, SYBR Green DNA, 72 h; series mostly up to 28.7 µM
Summary of the method: as §1

[14] = test system: Dd2; test: as above; conditions: P. falciparum in erythrocytes, SYBR Green DNA, 72 h; series mostly up to 28.7 µM
Summary of the method: as §1

[15] = test system: ECU; test: as above; conditions: P. falciparum in erythrocytes, SYBR Green DNA, 72 h; series mostly up to 28.7 µM
Summary of the method: as §1

[16] = test system: FAB9; test: as above; conditions: P. falciparum in erythrocytes, SYBR Green DNA, 72 h; series mostly up to 28.7 µM
Summary of the method: as §1

[17] = test system: GB4; test: as above; conditions: P. falciparum in erythrocytes, SYBR Green DNA, 72 h; series mostly up to 28.7 µM
Summary of the method: as §1

[18] = test system: HB3; test: as above; conditions: P. falciparum in erythrocytes, SYBR Green DNA, 72 h; series mostly up to 28.7 µM
Summary of the method: as §1

[19] = test system: ICS; test: as above; conditions: P. falciparum in erythrocytes, SYBR Green DNA, 72 h; series mostly up to 28.7 µM
Summary of the method: as §1

[20] = test system: JCK; test: as above; conditions: P. falciparum in erythrocytes, SYBR Green DNA, 72 h; series mostly up to 28.7 µM
Summary of the method: as §1

[21] = test system: N140; test: as above; conditions: P. falciparum in erythrocytes, SYBR Green DNA, 72 h; series mostly up to 28.7 µM
Summary of the method: as §1

[22] = test system: P93_24; test: as above; conditions: P. falciparum in erythrocytes, SYBR Green DNA, 72 h; series mostly up to 28.7 µM
Summary of the method: as §1

[23] = test system: P94_40; test: as above; conditions: P. falciparum in erythrocytes, SYBR Green DNA, 72 h; series mostly up to 28.7 µM
Summary of the method: as §1

[24] = test system: PAD; test: as above; conditions: P. falciparum in erythrocytes, SYBR Green DNA, 72 h; series mostly up to 28.7 µM
Summary of the method: as §1

[25] = test system: PC15; test: as above; conditions: P. falciparum in erythrocytes, SYBR Green DNA, 72 h; series mostly up to 28.7 µM
Summary of the method: as §1

[26] = test system: PC26; test: as above; conditions: P. falciparum in erythrocytes, SYBR Green DNA, 72 h; series mostly up to 28.7 µM
Summary of the method: as §1

[27] = test system: PC49; test: as above; conditions: P. falciparum in erythrocytes, SYBR Green DNA, 72 h; series mostly up to 28.7 µM
Summary of the method: as §1

[28] = test system: SC27B; test: as above; conditions: P. falciparum in erythrocytes, SYBR Green DNA, 72 h; series mostly up to 28.7 µM
Summary of the method: as §1

[29] = test system: TAB109; test: as above; conditions: P. falciparum in erythrocytes, SYBR Green DNA, 72 h; series mostly up to 28.7 µM
Summary of the method: as §1

[30] = test system: TAB113; test: as above; conditions: P. falciparum in erythrocytes, SYBR Green DNA, 72 h; series mostly up to 28.7 µM
Summary of the method: as §1

[31] = test system: TAB165; test: as above; conditions: P. falciparum in erythrocytes, SYBR Green DNA, 72 h; series mostly up to 28.7 µM
Summary of the method: as §1

[32] = test system: W2; test: as above; conditions: P. falciparum in erythrocytes, SYBR Green DNA, 72 h; series mostly up to 28.7 µM
Summary of the method: as §1

[33] = test system: astro; test: Drug repurposing screens with cells derived from glioblastoma tumor samples (AID 1345199); conditions: viability, ATP luminescence, 48 h; series mostly up to 45.9 µM; also: nearly all actives have a fitted effect of over 40% in size
Summary of the method: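 Primary testing used CD133+ neurospheres from four GBM patients, seven concentrations, 48 h exposure and ATP-based viability; confirmation added three slower-growing patient lines.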

Measured: Potency
Potency is read from the fitted curve at half-maximal effect.

CCCCCCCCCC[N+](C)(C)CCCCCCCCCC
active: [1] 4.78 µM | [2] 2.51 µM | [3] 5.36 µM | [4] 6.75 µM | [5] 5.36 µM | [6] 16.9 µM | [7] 5.36 µM | [8] 6.75 µM | [9] 6.75 µM | [10] 5.01 µM | [11] 3.01 µM | [12] 3.01 µM | [13] 8.49 µM | [14] 8.91 µM | [15] 5.01 µM | [16] 5.01 µM | [17] 3.38 µM | [18] 7.94 µM | [19] 2 µM | [20] 10 µM | [21] 7.08 µM | [22] 5.01 µM | [23] 6.31 µM | [24] 8.91 µM | [25] 3.55 µM | [26] 5.36 µM | [27] 10 µM | [28] 5.01 µM | [29] 6.31 µM | [30] 5.01 µM | [31] 7.08 µM | [32] 1.51 µM | [33] 4.47 µM
